Results from PubChem BioAssay (NCI).
About 79,000 compounds went through this panel and 15% of them were active in at least one assay; those are over-represented in the sample as a whole. Activity calls are given as the source filed them. No stated cut-off is given here; in the data, active means growth inhibition above about 70%; inactive means the rest.

Tests used:
[1] = NCI Yeast Anticancer Drug Screen. Data for the wt2 strain (AID 169);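 further: 0% = growth of vehicle-treated yeast cultures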; details: S. cerevisiae wt2 strain growth inhibition, hits give high values
Summary of the method: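 Steps: yeast strain treated with compound; growth recorded; inhibition calculated relative to cultures given vehicle alone.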

[2] = NCI Yeast Anticancer Drug Screen. Data for the mlh1 strain (AID 171);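 further: 0% = growth of vehicle-treated control cultures of the same strain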; details: S. cerevisiae mlh1 strain growth inhibition, hits give high values
Summary of the method: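 Yeast screen: mutant strain plus compound, growth scored against vehicle control wells.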

[3] = NCI Yeast Anticancer Drug Screen. Data for the sgs1 strain (AID 173);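 further: 0% = growth of vehicle-only control cultures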; details: S. cerevisiae sgs1 mutant, hits give high values
Summary of the method: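 Inhibition of yeast growth served as the measure. The mutant strain was treated with each compound, and growth was normalised to cultures receiving vehicle alone.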

[4] = NCI Yeast Anticancer Drug Screen. Data for the mlh1 rad18 strain (AID 175); details: S. cerevisiae mlh1 rad18 strain growth inhibition, hits give high values
Summary of the method: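 Compound-treated yeast growth, normalised to vehicle controls. Strain bears defined DNA repair mutations.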

[5] = NCI Yeast Anticancer Drug Screen. Data for the rad18 strain (AID 177); details: S. cerevisiae rad18 mutant growth inhibition, hits give high values
Summary of the method: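 Inhibition values reflect reduced yeast growth compared with vehicle-treated controls, using a strain engineered with a DNA damage repair defect.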

[6] = NCI Yeast Anticancer Drug Screen. Data for the rad52 strain (AID 147);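 further: 0% = growth of vehicle-treated control cultures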; details: S. cerevisiae rad52 mutant growth inhibition, hits give high values
Summary of the method: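 Genetically altered yeast (DNA damage repair defect) treated with compound; inhibition calculated relative to vehicle.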

[7] = NCI Yeast Anticancer Drug Screen. Data for the wt1 strain (AID 149);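 further: 0% = growth of vehicle-treated wt1 cultures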; details: S. cerevisiae wt1 strain (SPY 50644) growth inhibition, hits give high values
Summary of the method: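 The wt1 strain was treated with compounds, and growth was compared with vehicle-treated cultures to give inhibition.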

[8] = NCI Yeast Anticancer Drug Screen. Data for the rad50EPP+ strain (AID 151);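 further: 0% = growth of vehicle-treated control cultures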; details: S. cerevisiae rad50 mutant strain, hits give high values
Summary of the method: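 Strain rad50EPP+; compound exposure; % growth inhibition vs vehicle.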

[9] = NCI Yeast Anticancer Drug Screen. Data for the mgt1 strain (AID 153); details: S. cerevisiae mgt1 mutant growth inhibition, hits give high values
Summary of the method: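 Read-out: yeast growth inhibition vs vehicle control. Strain mgt1, drawn from a panel altered in DNA damage repair or cell cycle control.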

[10] = NCI Yeast Anticancer Drug Screen. Data for the rad50 strain (AID 155);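 further: 0% = growth of vehicle-only cultures of the same strain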; details: S. cerevisiae rad50 strain growth inhibition, hits give high values
Summary of the method: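 Cells are treated with compound, grown, and their growth is then scored against vehicle-only cultures of the same repair-deficient yeast strain.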

[11] = NCI Yeast Anticancer Drug Screen. Data for the mec2-1 strain (AID 157); details: S. cerevisiae mec2-1 strain, hits give high values
Summary of the method: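 Cells of the genetically defined mec2-1 yeast strain are incubated with test compound. Inhibition of growth is calculated against vehicle-treated controls.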

[12] = NCI Yeast Anticancer Drug Screen. Data for the rad14 strain (AID 159);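 further: 0% = growth of vehicle-treated control cultures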; details: S. cerevisiae rad14 strain growth inhibition, hits give high values
Summary of the method: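 Readout: yeast growth inhibition, referenced to vehicle-only cultures. Strain bears a defined alteration in DNA damage repair.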

[13] = NCI Yeast Anticancer Drug Screen. Data for the sgs1 mgt1 strain (AID 161);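 further: 0% = growth of cultures given vehicle only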; details: S. cerevisiae sgs1 mgt1 strain, hits give high values
Summary of the method: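 Inhibition of yeast growth, normalised to vehicle-treated controls, is reported for a strain bearing genetic alterations in DNA damage repair.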

[14] = NCI Yeast Anticancer Drug Screen. Data for the CLN2oe strain (AID 163);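 further: 0% = growth of vehicle-only control cultures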; details: S. cerevisiae CLN2oe strain, hits give high values
Summary of the method: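 Strain altered in cell-cycle control, incubated with compound; growth compared to solvent-treated controls.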

[15] = NCI Yeast Anticancer Drug Screen. Data for the cln2 rad14 strain (AID 165);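 further: 0% = growth equal to vehicle treated cultures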; details: S. cerevisiae cln2 rad14 strain, hits give high values
Summary of the method: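 The screen exposed genetically defined yeast (cln2 rad14) to test compounds and scored growth inhibition relative to vehicle-treated controls.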

[16] = NCI Yeast Anticancer Drug Screen. Data for the bub3 strain (AID 167); details: S. cerevisiae bub3 mutant strain, hits give high values
Summary of the method: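 Part of a panel of yeast mutants defective in DNA damage repair or cell cycle regulation. Each strain is grown with compound, and inhibition is calculated relative to solvent-treated cultures.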

[17] = at 5.0 µM (retest, dose inferred, filed as 0.5)
[18] = at 50.0 µM (retest, dose inferred, filed as 5.0)

Measured: growth inhibition

CC(=O)OCC(=O)C1(O)CCC2C3CCC4CCCCC4(C)C3CCC21C (centres undefined)
inactive: [1]; at 1.2 µM -50% | [1]; at 3.7 µM -54% | [1]; at 11.0 µM -17% | [1]; at 33.0 µM 27% | [2]; at 1.2 µM -2% | [2]; at 3.7 µM -8% | [2]; at 11.0 µM 7% | [2]; at 33.0 µM 37% | [3]; at 1.2 µM -16% | [3]; at 3.7 µM -16% | [3]; at 11.0 µM 14% | [3]; at 33.0 µM 38% | [4]; [17] 47% | [5]; at 1.2 µM 10% | [5]; at 3.7 µM 24% | [5]; at 11.0 µM 32% | [5]; at 33.0 µM 67%
active: [1]; at 100.0 µM 74% | [2]; at 100.0 µM 79% | [3]; at 100.0 µM 79% | [4]; [18] 80% | [4]; at 50.0 µM 70.8% | [5]; at 100.0 µM 92%

Cc1ccc(S(=O)(=O)NNC(=S)Nc2cccc3ccccc23)cc1
active: [16]; [18] 96%
inactive: [6]; at 1.2 µM 4% | [6]; at 3.7 µM 2% | [6]; at 11.0 µM 3% | [6]; at 33.0 µM 7% | [6]; at 100.0 µM 6% | [7]; at 1.2 µM -3% | [7]; at 3.7 µM -2% | [7]; at 11.0 µM -1% | [7]; at 33.0 µM 1% | [7]; at 100.0 µM 2% | [8]; at 1.2 µM 10% | [8]; at 3.7 µM 11% | [8]; at 11.0 µM 20% | [8]; at 33.0 µM 15% | [8]; at 100.0 µM 1% | [9]; at 1.2 µM -1% | [9]; at 3.7 µM -4% | [9]; at 11.0 µM -1% | [9]; at 33.0 µM -28% | [9]; at 100.0 µM 1% | [10]; at 1.2 µM 0% | [10]; at 3.7 µM -4% | [10]; [17] -4% | [10]; at 11.0 µM -10% | [10]; at 33.0 µM 2% | [10]; [18] 16% | [10]; at 50.0 µM 9.65% | [10]; at 100.0 µM 2% | [11]; at 1.2 µM 3% | [11]; at 3.7 µM 2% | [11]; [17] -19% | [11]; at 11.0 µM 4% | [11]; at 33.0 µM 5% | [11]; [18] 33% | [11]; at 50.0 µM -14.4% | [11]; at 100.0 µM 4% | [12]; at 1.2 µM -6% | [12]; at 3.7 µM -4% | [12]; at 11.0 µM -8% | [12]; at 33.0 µM -4% | [12]; at 100.0 µM -3% | [13]; [17] -23% | [13]; [18] 41% | [13]; at 50.0 µM 49.6% | [14]; at 1.2 µM -12% | [14]; at 3.7 µM -14% | [14]; at 11.0 µM -18% | [14]; at 33.0 µM -12% | [14]; at 100.0 µM -1% | [15]; [17] -1% | [15]; [18] 17% | [15]; at 50.0 µM 13.4% | [16]; at 1.2 µM -1% | [16]; at 3.7 µM 0% | [16]; [17] -19% | [16]; at 11.0 µM 10% | [16]; at 33.0 µM 14% | [16]; at 50.0 µM 66.5% | [16]; at 100.0 µM 29% | [1]; at 1.2 µM -2% | [1]; at 3.7 µM -1% | [1]; at 11.0 µM 2% | [1]; at 33.0 µM 8% | [1]; at 100.0 µM 7% | [2]; at 1.2 µM 0% | [2]; at 3.7 µM -6% | [2]; at 11.0 µM -2% | [2]; at 33.0 µM 0% | [2]; at 100.0 µM -5% | [3]; at 1.2 µM 2% | [3]; at 3.7 µM 4% | [3]; at 11.0 µM 10% | [3]; at 33.0 µM 18% | [3]; at 100.0 µM 17% | [4]; [17] -8% | [4]; [18] 29% | [4]; at 50.0 µM -1.25% | [5]; at 1.2 µM -1% | [5]; at 3.7 µM -1% | [5]; at 11.0 µM 2% | [5]; at 33.0 µM -4% | [5]; at 100.0 µM 12%

N#Cc1ccc(C2NN=CC23C(=O)c2ccccc2OC3c2ccccc2)cc1 (centres undefined)
inactive: [6]; at 1.2 µM 2% | [6]; at 3.7 µM 5% | [6]; at 11.0 µM 4% | [6]; at 33.0 µM 3% | [6]; at 100.0 µM 5% | [7]; at 1.2 µM 0% | [7]; at 3.7 µM 0% | [7]; at 11.0 µM -1% | [7]; at 33.0 µM -2% | [7]; at 100.0 µM 2% | [8]; at 1.2 µM -2% | [8]; at 3.7 µM 0% | [8]; at 11.0 µM -1% | [8]; at 33.0 µM -3% | [8]; at 100.0 µM 3% | [9]; at 1.2 µM -4% | [9]; at 3.7 µM -2% | [9]; at 11.0 µM 5% | [9]; at 33.0 µM -3% | [9]; at 100.0 µM 2% | [10]; at 1.2 µM 2% | [10]; at 3.7 µM 4% | [10]; [17] 10% | [10]; at 11.0 µM -6% | [10]; at 33.0 µM 5% | [10]; [18] 66% | [10]; at 100.0 µM 3% | [11]; at 1.2 µM 2% | [11]; at 3.7 µM -2% | [11]; [17] -19% | [11]; at 11.0 µM -3% | [11]; at 33.0 µM -4% | [11]; at 100.0 µM 1% | [12]; at 1.2 µM 0% | [12]; at 3.7 µM 1% | [12]; at 11.0 µM 5% | [12]; at 33.0 µM 3% | [12]; at 100.0 µM 3% | [13]; [17] -22% | [14]; at 1.2 µM -2% | [14]; at 3.7 µM 2% | [14]; at 11.0 µM 5% | [14]; at 33.0 µM -1% | [14]; at 100.0 µM 5% | [15]; [17] -16% | [15]; [18] 38% | [15]; at 50.0 µM 61% | [16]; at 1.2 µM -7% | [16]; at 3.7 µM 0% | [16]; [17] -28% | [16]; at 11.0 µM 7% | [16]; at 33.0 µM -2% | [16]; [18] 16% | [16]; at 50.0 µM 64% | [16]; at 100.0 µM 0% | [1]; at 1.2 µM 0% | [1]; at 3.7 µM 0% | [1]; at 11.0 µM 2% | [1]; at 33.0 µM 1% | [1]; at 100.0 µM 3% | [2]; at 1.2 µM 0% | [2]; at 3.7 µM -5% | [2]; at 11.0 µM 0% | [2]; at 33.0 µM -2% | [2]; at 100.0 µM 4% | [3]; at 1.2 µM 0% | [3]; at 3.7 µM -4% | [3]; at 11.0 µM -3% | [3]; at 33.0 µM -3% | [3]; at 100.0 µM -1% | [4]; [17] -14% | [4]; [18] 60% | [4]; at 50.0 µM 56.4% | [5]; at 1.2 µM -3% | [5]; at 3.7 µM -4% | [5]; at 11.0 µM -3% | [5]; at 33.0 µM -16% | [5]; at 100.0 µM -1%
active: [10]; at 50.0 µM 73.3% | [11]; [18] 85% | [11]; at 50.0 µM 77% | [13]; [18] 93% | [13]; at 50.0 µM 77.5%
